Entries with a potency or affinity are not part of this list.
What was measured:
[1] = tested on: Klebsiella pneumoniae; conditions: Concentration 20 uM; ASSAY_TEST Inhibition of Bacterial Growth; detection method Absorption (OD600); MEDIA CAMHB; plate type 384well; NBS; CORNING #3640; time 18 hr
[2] = tested on: Candida albicans; conditions: 20 µM
[3] = tested on: Cryptococcus neoformans; conditions: Concentration 20 uM; ASSAY_TEST Inhibition of Fungal Growth; detection method Resazurin; Absorption (OD600-OD570); plate type 384well; NBS; CORNING #3640

Row | Compound | Inhibition [1] [%] | Inhibition [2] [%] | Inhibition [3] [%]
1 | C[C@]12CC[C@H]3[C@@H](CCC4=CC(=O)CC[C@@H]43)[C@@H]1CC[C@@H]2O [NANDROLONE] | 5.92 | 7.15 | -1.13
2 | Nc1nc2ccc(Cl)cc2c2nc(-c3ccco3)nn12 [CGS-15943] | 10.58 | 6.09 | -14.37
3 | CCCN1C[C@H](CSC)C[C@@H]2c3cccc4[nH]cc(c34)C[C@H]21.CS(=O)(=O)O [PERGOLIDE MESYLATE] | 13.95 | 2.85 | -3.89
4 | NS(=O)(=O)c1cc(C2(O)NC(=O)c3ccccc32)ccc1Cl (stereo not drawn) [CHLORTHALIDONE] | 4.57 | 3.92 | -1.27
5 | C#C[C@]1(OC(C)=O)CC[C@H]2[C@@H]3CCC4=CC(=O)CC[C@@H]4[C@H]3CC[C@@]21C [NORETHINDRONE ACETATE] | -0.71 | 6.32 | -4.57
6 | CN1CCN2c3ncccc3Cc3ccccc3C2C1 (stereo not drawn) [MIRTAZAPINE] | 5.61 | 4.27 | 3.57
7 | Cl.Oc1ccc2c3c1OC1C(O)CC[C@@]4(O)[C@@H](C2)N(CC2CCC2)CC[C@]314 (stereo partly drawn) | 8.11 | 2.98 | -7.08
8 | COCCCOc1ccnc(C[S+]([O-])c2nc3ccccc3[nH]2)c1C (stereo not drawn) [RABEPRAZOLE] | 14.6 | 5.74 | -21.21
9 | CCC1(c2ccc(N)cc2)CCC(=O)NC1=O (stereo not drawn) [AMINOGLUTETHIMIDE] | 3.02 | 2.63 | -5.32
10 | C#CCN(C)[C@H](C)Cc1ccccc1.Cl [SELEGILINE HYDROCHLORIDE] | 8.65 | 4.68 | 1.77
11 | c1ccc2c3c([nH]c2c1)CNCC3 [TRYPTOLINE] | 13.54 | 3.92 | -5.61
12 | CNCC(O)c1ccc(O)cc1 (stereo not drawn) [OXEDRINE] | -0.12 | 5.72 | 1.4
13 | CC(C)[C@]12O[C@H]1[C@@H]1O[C@]13[C@]1(O[C@H]1C[C@H]1C4=C(CC[C@@]13C)C(=O)OC4)[C@@H]2O [TRIPTOLIDE] | 7.24 | 1.65 | -8.43
14 | NCCc1ccccn1 | 3.21 | 3.53 | -5.04
15 | CCN(C(C)=O)c1cccc(-c2ccnc3c(C#N)cnn23)c1 [ZALEPLON] | 6.53 | -0.36 | -1.32
16 | CS(=O)(=O)O.O=C(O[C@@H]1C[C@@H]2C[C@H]3C[C@H](C1)N2CC3=O)c1c[nH]c2ccccc12 | 8.46 | 2.39 | 1.75
17 | Br.CN1[C@@H]2CC(OC(=O)[C@H](CO)c3ccccc3)C[C@H]1[C@@H]1O[C@@H]12.O.O.O (stereo partly drawn) | 13.1 | 2.39 | -4.17
18 | C[N+]1(C)CCCC(OC(=O)C(O)(c2ccccc2)c2ccccc2)C1.[Br-] (stereo not drawn) [MEPENZOLATE BROMIDE] | 9.6 | 4.42 | -1.1
19 | O=C(O)C(Cl)Cl [DICHLOROACETIC ACID] | 10.68 | 2.59 | -3.9
20 | CCOC(=O)C1(c2ccccc2)CCN(CCC(C#N)(c2ccccc2)c2ccccc2)CC1.Cl [DIPHENOXYLATE HYDROCHLORIDE] | 2.24 | 4.81 | -16.2
21 | CNS(=O)(=O)Cc1ccc2[nH]cc(CCN(C)C)c2c1.O=C(O)CCC(=O)O [SUMATRIPTAN SUCCINATE] | 9.24 | 4.97 | -9.65
22 | CCOC(=O)c1ncn2c1CN(C)C(=O)c1cc(F)ccc1-2 [FLUMAZENIL] | -2 | 0.3 | -8.54
23 | c1cncc([C@@H]2CCCN2)c1 [NORNICOTINE] | 9.44 | 3.55 | -7.65
24 | CN(C)CCc1c[nH]c2ccc(Cn3cncn3)cc12.O=C(O)c1ccccc1 [RIZATRIPTAN BENZOATE] | 7.74 | 5.06 | -5.39
25 | Cn1c(=O)c2nc[nH]c2n(C)c1=O.O [THEOPHYLLINE] | 1.07 | 3.65 | 7.56
26 | Cl.O=C1CC2(CCCC2)CC(=O)N1CCCCN1CCN(c2ncccn2)CC1 [BUSPIRONE HYDROCHLORIDE] | 10.99 | 5.32 | -4.43

Reference: ChEMBL document CHEMBL4513141, “CO-ADD screening of NIH (USA) - Clinical Collection” (2021)
